HT1080 IDH1KD tx – qHTS for induction of synthetic lethality in tumor cells producing 2HG: qHTS for the HT-1080-IDH1KD cell line | HT-1080 IDH1 knockdown viability, ATP luminescence, 48 h | Potency, µM (top dose mostly 46.1 µM), without a hit: at the highest dose activity, negative = toxicity, actives largely listed as cytotoxic | 360,000 tested, 2% active | AID 686971, 2013;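 note: potency is the fitted concentration of half-maximal effect; 0% = DMSO wells and -100% = cell-free medium wells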
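IDH1KD HT-1080 cells, 750/well, RPMI + 5% FBS; compound pinned after 2 h settling; 48 h, 37 °C; CellTiter-Glo luminescence; % activity normalised to DMSO and no-cell wells; curves fitted, classed by r2 and efficacy.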
DT40 TDP1 CPT – qHTS for Inhibitors of human tyrosyl-DNA phosphodiesterase 1 (TDP1): qHTS in cells in presence of CPT; 420,000 tested, 12% active; Potency, µM (highest dose often 46.2 µM), without a hit: top-dose activity change, negative = growth inhibition, usual class: inhibitors; chicken DT40 Tdp1-/-;hTDP1 cells + 20 nM CPT, ATP luminescence, 48 h; AID 686979, 2013; note: potency is the fitted concentration of half-maximal effect; nearly all actives have a fitted effect of over 55% in size
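Chicken DT40 Tdp1-/- cells stably complemented with human TDP1 were seeded at 400 cells/well in medium containing 20 nM camptothecin, exposed to pin-transferred compounds, and grown at 37 °C for at least 48 hr. Viability was read as ATP luminescence.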
TDP1 cell noCPT – qHTS for Inhibitors of human tyrosyl-DNA phosphodiesterase 1 (TDP1): qHTS in cells in absence of CPT | Potency, µM (highest dose often 46.2 µM), inactives show at the top dose activity change, negative = growth inhibition, most hits filed as inhibitors | 420,000 tested, 15% active | DT40 Tdp1-/- hTDP1 cells, no CPT, ATP luminescence, 48 h; note: potency is the fitted concentration of half-maximal effect; nearly all actives have a fitted effect of over 55% in size
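No-CPT arm: Tdp1-/-;hTDP1 DT40 cells (400/well) plus compounds, incubated ≥48 hr at 37 °C. Readout CellTiter-Glo luminescence.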
HT1080NT lethal – qHTS for induction of synthetic lethality in tumor cells producing 2HG: qHTS for the HT-1080-NT fibrosarcoma cell line. AID 686970, 2013. Potency, µM (highest dose often 46.1 µM), for the others: top-dose activity, negative = less viability, actives largely listed as cytotoxic. HT-1080-NT fibrosarcoma viability, CellTiter-Glo ATP luminescence, 48 h. 360,000 tested, 1.6% active;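 note: NT is the 2HG producing partner of a matched IDH1 knockdown line; potency is the fitted concentration of half-maximal effect; 0% = DMSO-treated cells and -100% = media-only wells without cells; nearly all actives have a fitted effect of over 55% in size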
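Luminescent CellTiter-Glo readout after 48 hours of compound exposure at 37 degrees C defined viability of HT-1080-NT cells. Activity was normalized to DMSO wells and cell-free media wells; concentration-response curves were fitted and assigned curve classes.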
IL-1B inflam inh – qHTS for Inhibitors of Inflammasome Signaling: IL-1-beta AlphaLISA Primary Screen | THP-1 LPS/ATP IL-1B secretion, AlphaLISA, 16 h; active compounds read low | activity change, % at 57.5 µM | 360,000 tested, 4.7% active | AID 743279, 2014; in the data active = activity change below about -50%; inconclusive = mostly about -30% to -49%
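THP-1 cells pretreated 1 hr with compounds (up to 57.5 uM final), then stimulated with LPS (250 ng/mL final) plus ATP (1.25 mM final); secreted IL-1B measured by AlphaLISA after 16 hr, decreased signal indicating inhibition.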
12-LOX inh – Primary qHTS assay for inhibitors of human arachidonate 12S-lipoxygenase (ALOX12): Round 2; Polyunsaturated fatty acid lipoxygenase ALOX12 (Homo sapiens), P18054; purified 12hLO, xylenol orange hydroperoxide absorbance; Potency, µM (highest dose often 108 µM), for inactives: at the highest dose activity change, negative = inhibition, actives largely listed as inhibitors; 580,000 tested, 1.1% active; AID 1671190, 2021; note: potency is the fitted concentration of half-maximal effect
Target sequence (P18054 whole entry, looked up): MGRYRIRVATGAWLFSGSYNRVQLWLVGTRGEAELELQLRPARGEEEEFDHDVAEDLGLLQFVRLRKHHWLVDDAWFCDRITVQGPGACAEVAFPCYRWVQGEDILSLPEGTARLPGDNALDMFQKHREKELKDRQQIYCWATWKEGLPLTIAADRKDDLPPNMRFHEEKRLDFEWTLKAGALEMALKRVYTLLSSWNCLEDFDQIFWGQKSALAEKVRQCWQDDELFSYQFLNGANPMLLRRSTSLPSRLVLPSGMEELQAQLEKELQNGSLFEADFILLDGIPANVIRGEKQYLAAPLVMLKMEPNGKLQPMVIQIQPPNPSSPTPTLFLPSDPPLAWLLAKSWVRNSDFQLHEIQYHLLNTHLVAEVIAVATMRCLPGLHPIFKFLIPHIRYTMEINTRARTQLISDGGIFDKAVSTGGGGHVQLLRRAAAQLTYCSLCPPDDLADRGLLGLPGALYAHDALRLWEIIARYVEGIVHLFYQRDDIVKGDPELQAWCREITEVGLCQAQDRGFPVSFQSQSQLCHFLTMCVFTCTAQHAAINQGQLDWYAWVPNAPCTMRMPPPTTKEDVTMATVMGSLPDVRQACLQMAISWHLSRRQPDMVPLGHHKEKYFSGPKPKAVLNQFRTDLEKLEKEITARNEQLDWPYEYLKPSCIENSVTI
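Hydroperoxide product was detected by ferrous iron/xylenol orange as the 573 to 405 nm absorbance ratio. Arachidonic acid at 40 uM (final) was turned over for 30 min at room temperature by 150 nM human 12hLO, pH 7.0 Hepes buffer, after 15 min compound preincubation.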
Starred values were filed as active, the others as inactive; [ ] = dose if it differs, or a comment. The entries come from a sample that favours hits as a whole. Unless noted, calls come from the whole dose curve; as a rule, active = well fitted curve in the direction sought with a large enough effect; inconclusive = small, poorly fitted or top-dose-only effect, or another doubt; inactive = no such curve, though single readings can be large; an effect the other way counts as inactive or inconclusive. Unless noted, % is set by controls: 0 for no effect and ±100 for the full control effect.

`CC1C(=O)Nc2ccccc2N1C(=O)c1ccc(O)cc1` (stereo unspecified) gave HT1080 IDH1KD tx 10%, DT40 TDP1 CPT 5%, TDP1 cell noCPT 5%, HT1080NT lethal 3%, IL-1B inflam inh -19 and 12-LOX inh 0%.
`Nc1ncnc2c1ncn2C1OC(CO)C(O)C1N` (stereo unspecified) gave HT1080 IDH1KD tx 0%, DT40 TDP1 CPT -24%, TDP1 cell noCPT inconclusive, HT1080NT lethal 9%, IL-1B inflam inh 12 and 12-LOX inh 13%.
Screening COc1ccc(NC(=O)Nc2cccc(C(F)(F)F)c2)cn1 returned HT1080 IDH1KD tx inconclusive, DT40 TDP1 CPT inconclusive, TDP1 cell noCPT 21µM*, HT1080NT lethal inconclusive, IL-1B inflam inh inconclusive and 12-LOX inh -11%.
For OC(CN1CCCCC1)c1ccccc1 (stereo unspecified) the results were DT40 TDP1 CPT 0% and TDP1 cell noCPT 3%.
`Cc1cccc(NC(=O)CSc2nc(N3CCOCC3)c3c(c2C#N)CCCC3)c1` gave 12-LOX inh 4%.
Cc1cc(Cl)c2oc(C(=O)N(Cc3c(C)nn(C)c3C)C3CC3)c(C)c2c1 was read as 12-LOX inh 13%.
For C=C[C@](C)(O)CCC=C(C)C the results were DT40 TDP1 CPT 0% and TDP1 cell noCPT 2%.
`CCCOc1ccc(F)cc1-c1cc(C(=O)Nc2cc(OC)c(OC)c(OC)c2)[nH]n1` gave HT1080 IDH1KD tx inconclusive, DT40 TDP1 CPT 8.2µM*, TDP1 cell noCPT 15µM*, HT1080NT lethal inconclusive, IL-1B inflam inh -11 and 12-LOX inh 2%.
COc1cccc(-c2cc(C(=O)Nn3cnnc3)c3ccccc3n2)c1 was read as HT1080 IDH1KD tx 1%[9.24 µM], DT40 TDP1 CPT -14%, TDP1 cell noCPT -19%, HT1080NT lethal inconclusive, IL-1B inflam inh 18 and 12-LOX inh 8%.
For O=C(NCCc1c[nH]c2ccc(F)cc12)C1CCN(c2nc(Cl)nc3nc[nH]c23)CC1 the results were 12-LOX inh 0%.
O=C(NCCOCCn1c(=O)oc2ccccc21)Nc1ccc(F)cc1 was read as DT40 TDP1 CPT 16µM*, TDP1 cell noCPT inconclusive and 12-LOX inh -18%.
COc1ccc(C(=O)c2sc3nc4c(c(C(F)(F)F)c3c2N)CN(C(C)=O)CC4)cc1OC was read as DT40 TDP1 CPT 18µM*, TDP1 cell noCPT 16µM* and 12-LOX inh 0%.
For CSc1nc(C)c2c(n1)N(c1ccc(C(C)C)cc1)CC2 the results were HT1080 IDH1KD tx 1%, DT40 TDP1 CPT inconclusive, TDP1 cell noCPT 21µM*, HT1080NT lethal 5%, IL-1B inflam inh 17 and 12-LOX inh 43%.
Cc1cccc(OCC(O)Cn2c(N3CCCCC3)nc3c2c(=O)n(C)c(=O)n3C)c1 (stereo unspecified) was read as HT1080 IDH1KD tx 0%, DT40 TDP1 CPT inconclusive, TDP1 cell noCPT 16µM*, HT1080NT lethal -4%, IL-1B inflam inh 40 and 12-LOX inh inconclusive.
`COc1cc(C(=O)COC(=O)c2ccc3c(c2)OCCO3)cc(OC)c1OC` gave HT1080 IDH1KD tx inconclusive, DT40 TDP1 CPT 15µM*, TDP1 cell noCPT inconclusive, HT1080NT lethal inconclusive, IL-1B inflam inh -12 and 12-LOX inh 5%.
Screening CN(CCCc1[nH]nc(N)c1C#N)c1nc(-c2ccncc2)nc2ccccc12 returned 12-LOX inh 5%.
C/C(=N\Nc1nc2ccccc2[nH]1)c1ccc(N2CCOCC2)cc1 was read as HT1080 IDH1KD tx inconclusive, DT40 TDP1 CPT inconclusive, TDP1 cell noCPT 16µM*, HT1080NT lethal inconclusive, IL-1B inflam inh -96* and 12-LOX inh -11%.
Screening O=C(c1ccoc1)N1CCN(c2cc(-c3ccccc3)nc3cc(-c4ccccc4)nn23)CC1 returned HT1080 IDH1KD tx inconclusive, DT40 TDP1 CPT 18µM*, TDP1 cell noCPT 16µM*, HT1080NT lethal -25%, IL-1B inflam inh -3 and 12-LOX inh inconclusive.
Cc1c2cnn(CC(=O)N3CCN(c4ccccc4)CC3)c(=O)c2c(C)n1Cc1ccc(F)cc1 was read as DT40 TDP1 CPT 21µM*, TDP1 cell noCPT 13µM* and 12-LOX inh 4%.
Screening O=C(c1ccc(F)cc1)N1CCC(CCc2ccc(O)cc2)CC1 returned 12-LOX inh 2%.
For CC1CCN(Cc2c(C(=O)N/N=C/c3ccccc3O)nnn2-c2nonc2N)CC1 the results were HT1080 IDH1KD tx 5.2µM*, DT40 TDP1 CPT 8.2µM*, TDP1 cell noCPT 7.3µM*, HT1080NT lethal inconclusive, IL-1B inflam inh 91 and 12-LOX inh 13%.
For COc1ccc(N=Cc2c(OC)ccc3ccccc23)cc1 the results were HT1080 IDH1KD tx inconclusive, DT40 TDP1 CPT 3%, TDP1 cell noCPT -30%, HT1080NT lethal inconclusive, IL-1B inflam inh 7 and 12-LOX inh 23%.
Screening Cc1ccc2c(c1)C(=O)C1(O)CCN(c3ccccc3)C1=N2 (stereo unspecified) returned DT40 TDP1 CPT 8.9µM*, TDP1 cell noCPT 6.3µM* and 12-LOX inh 6%[176 µM].
O=C(CCn1nc(-c2ccccc2)c2ccccc2c1=O)N1CCN(c2ccccc2)CC1 was read as HT1080 IDH1KD tx -13%, DT40 TDP1 CPT 16µM*, TDP1 cell noCPT 23µM*, HT1080NT lethal -22%, IL-1B inflam inh inconclusive and 12-LOX inh 0%.
For CC(C)(C)c1ccc(C(=O)Nc2nc3c(s2)C[C@@H]2[C@](C)(CO)[C@H](O)CC[C@@]2(C)[C@@H]3CC(=O)N2CCOCC2)cc1 the results were 12-LOX inh 6%.
Screening COc1ccc(C(=O)NCC(=O)N2CCCCCCNC(=O)CC2c2ccccc2)c(OC)n1 (stereo unspecified) returned 12-LOX inh 16%.
`O=c1c2c(C(F)(F)F)cc(C(F)(F)F)nc2[nH]n1-c1ccccc1` gave HT1080 IDH1KD tx inconclusive, DT40 TDP1 CPT 14µM*, TDP1 cell noCPT inconclusive, HT1080NT lethal inconclusive, IL-1B inflam inh -75* and 12-LOX inh inconclusive.
O=C(c1cc(Br)c(Br)s1)N1CCN(c2ccccn2)CC1 was read as HT1080 IDH1KD tx -17%, DT40 TDP1 CPT inconclusive, TDP1 cell noCPT inconclusive, HT1080NT lethal -5%, IL-1B inflam inh 0 and 12-LOX inh -8%.

Compound activity: PubChem, National Center for Advancing Translational Sciences (NCATS)
